# Most compounds without a hit are left out; they make up all but 10% or so of the library.
# ALDH1A1 block – blocks purified human ALDH1A1 activity; P00352; Purified ALDH1A1, NADH fluorescence, propionaldehyde substrate; Potency, µM (top dose mostly 75.3 µM), inactives show at the highest dose activity, negative = inhibition, hits mostly inhibitors; actives 7.3% (n = 220,000);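 also: potency is read from the fitted curve at half-maximal effect; plate controls were no enzyme wells and a reference inhibitor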
# HPGD inh – HPGD (human) dehydrogenase inhibition; Potency, µM, inactives show at the highest dose activity change, negative = inhibition, hits mostly inhibitors; P15428; purified HPGD, NADH fluorescence kinetic, PGE2 substrate; actives 4.3% (n = 150,000); also: potency is read from the fitted curve at half-maximal effect
# Target sequence (P15428 whole entry, looked up): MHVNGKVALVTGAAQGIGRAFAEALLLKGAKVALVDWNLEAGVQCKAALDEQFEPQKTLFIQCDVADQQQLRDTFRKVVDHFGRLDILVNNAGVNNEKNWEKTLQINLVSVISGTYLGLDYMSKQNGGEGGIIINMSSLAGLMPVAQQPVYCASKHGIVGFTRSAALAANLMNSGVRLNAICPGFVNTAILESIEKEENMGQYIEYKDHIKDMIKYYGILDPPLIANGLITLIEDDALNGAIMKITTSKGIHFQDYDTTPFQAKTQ
#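 NADH formation kinetics: reaction with 30 uM PGE2 and 1 mM NAD+ (final), 20 nM enzyme, Tris-HCl pH 8 with Tween 20, after 15 min compound preincubation at room temperature. Fluorescence change, last versus first of five reads.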
# LMNA splice mod – modulators of lamin A splicing; HeLa LMNA splicing GFP/RFP minigene ratio, 48 h; Potency, µM (highest dose often 46.1 µM), inactives show top-dose ratio change, negative = inhibition, usual class: inhibitors; actives 0.01% (n = 200,000); active = well fitted inhibition curve with a large enough effect in the signal ratio, with a control signal flat, not every such curve was filed as active; inconclusive = small, poorly fitted or top-dose-only effect, or effect the other way, or a change in a side signal; the % refers to the signal ratio; also: potency is read from the fitted curve at half-maximal effect
#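 S3 HeLa stable clones carrying a lamin A-EGFP splicing minigene plus DsRed2 were seeded at 600 cells/well in Opti-MEM with 2% FBS, pin-dosed and incubated 48 h at 37°C. Acumen cytometry (488 nm) gave the GFP/RFP total-intensity ratio.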
# PNC assembly inh – inhibitors of perinucleolar compartment assembly; PC3M PTB-GFP, PNC prevalence imaging, 16 h; active compounds read low; activity change (PNC), negative = inhibition, % at 10 µM; actives 3.1% (n = 140,000);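 active = readout at or below -70, meaning at least 70% loss of cells showing the perinucleolar compartment, a nuclear body marking cancer cells; inconclusive = readout between -30 and a set limit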;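 also: plate controls were DMSO wells for no effect and camptothecin positive control wells for full effect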
#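 PC3M cells stably expressing PTB-GFP, 750–1000 cells/well, treated 16 h at 37 °C with compound (23 nl of library stock), in duplicate. After paraformaldehyde fixation and Hoechst stain, imaged at 20x; PNC prevalence scored by image analysis.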
# 12-hLO inh – blocks human 12-lipoxygenase activity | P18054 | purified 12-hLO, xylenol orange hydroperoxide absorbance | Potency, µM (top dose mostly 57.1 µM), for inactives: at the highest dose activity change, negative = inhibition, usual class: inhibitors | actives 0.12% (n = 150,000); active = well fitted inhibition curve with a large enough effect; inconclusive = small, poorly fitted or top-dose-only effect; also: potency is read from the fitted curve at half-maximal effect; nearly all actives have a fitted effect of over 55% in size
#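 Lipoxygenase turnover measured by absorbance at 573 and 405 nm after Fe-XO development. Human 12hLO 150 nM, arachidonate 40 uM, pH 7.0 Hepes buffer with detergent; 15 min compound preincubation, 30 min reaction.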
# * marks the source's active call; other numbers are inactive results; ? = inconclusive; nt = no result shown; [ ] = dose if it differs, or a comment. Unless noted, calls follow the shape of the dose curve; as a rule, active = well fitted inhibition curve with a large enough effect (not every such curve was filed as active); inconclusive = small, poorly fitted or top-dose-only effect, or another doubt; inactive = no such curve, though single readings can be large or run the other way. Unless noted, % is scaled to controls: 0 for no effect and ±100 for the full control effect.
SMILES,ALDH1A1 block,HPGD inh,LMNA splice mod,PNC assembly inh,12-hLO inh
N#C/C(=C(/O)COC(=O)CSc1ccc2ccccc2c1)c1nc2ccccc2[nH]1,-3%,-16%,-8%,-80*,-1%
COc1cc(OC)cc(N2C(=O)N(CC(=O)c3ccc(F)cc3)c3ccccc3S2(=O)=O)c1,nt,nt,0%[46 µM],nt,nt
COC(=O)N1CCC2(CCCN(Cc3ccccc3)C2)CC1,?,-2%,nt,nt,2%
Cc1cccc(N2CCN(C(=O)C3CCN(S(=O)(=O)c4c(C)noc4/C=C/c4ccccc4F)CC3)CC2C)c1 (centres undefined),nt,nt,6%[46 µM],nt,nt
CCOC(=O)C1CCN(C(=O)CSc2ccc(Br)cc2)CC1,32µM*,nt,18%[46 µM],nt,nt
Cc1nc2ccccc2nc(C)c1=NO,22µM*,-24%,-3%,-2,-1%
O=C(Cc1ccccc1)Nc1ccc2c(c1)C(=O)N(CC1CCCO1)C2=O (centres undefined),?,nt,-13%[46 µM],nt,nt
CC1=N/C(=C\c2ccc([N+](=O)[O-])cc2)C(=O)N1c1cc(Cl)ccc1C,11µM*,-21%,17%,71,4%
CC(C)(C)c1cnnn1-c1ccc(C=O)cc1,25µM*,1%,3%,?,1%
COc1ccc(NC(=S)N(CCCN2CCCCC2)Cc2cccs2)cc1,?,-10%,-8%,-105*,2%
O=C1C2C3C=CC([C@@H]2C(=O)N1Cc1cccnc1)C31CC1 (some centres undefined),6%,-10%,2%[0.0737 µM],71,1%
O=C(O)CC1S/C(=N/N=C/c2ccc(-c3ccccc3[N+](=O)[O-])o2)NC1=O (centres undefined),8.9µM*,16µM*,?,13,-13%
CC#CCN1c2ccccc2[C@]23C[C@@H](C(=O)OC)N(S(=O)(=O)c4ccc(C#N)cc4)C2=NC(C(=O)OC)=C(C(=O)OC)[C@H]13,6%[13.5 µM],-8%,?,nt,-2%[11.4 µM]
O=C(Nc1c2c(nc3ccccc13)CCCC2)c1ccccc1Cl,6%,-9%,-6%,-28,-5%
CC(C)NC(=O)CN1CCC(O)(c2ccccc2)CC1,4%,-16%,1%,-8,1%
C/C(=N\Nc1cccc(Cl)c1)c1ccncc1,-16%,nt,nt,nt,nt
Cc1ccc(-n2nnnc2SC(C)C(N)=O)c(C)c1 (centres undefined),-2%,-2%,1%,33,0%
CCOC(=O)N1CCN(CC(=O)Nc2cc(OC)c(OC)cc2C#N)CC1,15%,nt,nt,nt,nt
CCOC(=O)C1CCN(C(=O)c2ccc(Br)o2)CC1,3.2µM*,-13%,13%,-6,0%
Cc1ccc(CSC2=Nc3ccccc3C3=NC(CC(=O)NCc4cccs4)C(=O)N23)c(C)c1 (centres undefined),nt,nt,-15%[46 µM],nt,nt
S=C(NCc1ccccc1)NC1CCCCC1,-2%,nt,10%[46 µM],nt,nt
COc1ccc(-c2csc(-c3cc4ccccc4oc3=N)n2)cc1,?,-19%,-19%,-93*,-3%
c1ccc(CCNc2c3c(nc4ncnn24)CCC3)cc1,3.5µM*,18µM*,-2%,14,-6%
Cc1ccc(C(=O)CSc2nnc(CNc3nc(-c4ccccc4)cs3)n2C)cc1,14µM*,-21%,?,12,-8%
C=CCn1c(SCC(=O)NC23CC4CC(CC(C4)C2)C3)nc2cc(C(=O)O)ccc2c1=O,13µM*,nt,?,nt,nt
SMILES,ALDH1A1 block,HPGD inh,LMNA splice mod,PNC assembly inh,12-hLO inh
CCN(CC)C(=O)NC1CC2CCCC(C1)N2Cc1ccccc1 (centres undefined),15%,-6%,5%,-92*,0%
Cc1ccccc1C(=O)NC(=S)Nc1ccc(S(=O)(=O)N(C)c2ccccc2)cc1,18µM*,-8%,0%,47,?
C/C(=N\Nc1nc(-c2ccccc2)cs1)c1cccs1,?,-24%,3%,18,-4%
CC(=O)c1cccc(NC(=S)NC(=O)CC(C)C)c1,4%,16µM*,-3%,16,-4%
COc1cccc(N2CCN(c3ncc4c(n3)CCN(Cc3ccc(Br)cc3)C4)CC2)c1,nt,nt,-15%[46 µM],nt,nt
CC(C)(C)c1ccc(C(=O)NCC(=O)OCC(=O)Nc2ccccc2[N+](=O)[O-])cc1,6.3µM*,-11%,5%,17,0%
CC1(C)C(=O)C2(CCCC2)C(=O)OC1c1ccco1 (centres undefined),22µM*,-12%,23%,22,3%
O=S(=O)(Oc1ccccc1/C=N/n1cnnc1)c1ccccc1,22µM*,nt,-2%[46 µM],nt,nt
Cn1ccnc1SCC(=O)Nc1ccc2nc(SCC(=O)NC3CC3)sc2c1,3.5µM*,14µM*,-24%,?,3%
CC(=O)OCC1OC(C#Cc2ccc(C(C)(C)C)cc2)C=CC1OC(C)=O (centres undefined),-12%[13.5 µM],nt,nt,nt,nt
COc1ccc(CNC(=O)CSc2nnnn2-c2ccccc2)cc1,11µM*,-10%,8%,?,-6%
Nc1ccccc1S[C@@H](C[N+](=O)[O-])c1ccc2c(c1)OCO2,3.5µM*,3.2µM*,nt,nt,-17%[11.4 µM]
CCOC(=O)c1ccc2oc(=O)n(Cc3ccccc3)c2c1,nt,nt,24%[46 µM],nt,nt
O=C(Cc1ccc(Br)cc1)Nc1cccc(Cl)c1,8%,nt,nt,nt,nt
CCOC(=O)C1C(=O)C=C(c2ccc([N+](=O)[O-])cc2)CC1c1ccccc1 (centres undefined),?,?,?,-18,-6%
COc1ccccc1/C=N/NC(=O)c1cccc(NC(=O)c2ccccc2Cl)c1,20µM*,nt,nt,nt,nt
COc1ccc(N2CCN(C3CC(=O)N(C)C3=O)CC2)cc1 (centres undefined),-7%,2%,?,-1,-4%
O=C(O)CCCCCNc1ccc2nsnc2c1[N+](=O)[O-],-5%,28µM*,-6%,15,-4%
COc1ccc(C(=O)OC(C)C(=O)Nc2cc(C(F)(F)F)ccc2Cl)c(OC)c1OC (centres undefined),10%,25µM*,?,-11,-2%
NC(=O)C(c1ccc(Cl)cc1)c1ccc(Sc2ccc(Cl)cc2)nn1 (centres undefined),0%,-8%,-10%,-93*,-18%
Nc1ccc(C(=O)Nc2ccco2)cc1,1%,-9%,-9%,-100*,-1%
COc1ccccc1/C=C\C(=O)OC[C@@H]1CCCN2CCCC[C@H]12,?,-23%,nt,nt,nt
CC(=O)O[C@]1(C)CC[C@]23CC1C(C)(C)C2CC[C@@H]3C (some centres undefined),-5%,-2%,-14%,nt,-2%
COc1ccc(C(=O)NC(=S)Nc2ccc(NC(=O)c3ccco3)cc2)cc1[N+](=O)[O-],-15%,-7%,-9%,-15,1%
CC(=O)c1c(C)[nH]c(C(=O)CSc2nnc(-c3cccs3)n2Cc2ccccc2)c1C,13µM*,?,-25%,?,-3%
CCCc1c(C(=O)NNc2ccc(C)cc2)cnn1-c1ccccc1,14µM*,nt,nt,nt,nt
COc1ccc(S(=O)(=O)NCCC(=O)NCc2ccccc2)cc1,25µM*,nt,1%,5,-6%
